# MEKK2 WT-MEK5 = modulators of MEK5 binding to wildtype MEKK2, primary screen, biochemical, multiplex bead flow cytometry, Alexa488-MEK5 | Alexa488-MEK5 binding to MEKK2 WT; actives lie on both sides | 1.1% of 290,000 active | binding response (% of control), % at 10 µM | Mitogen-activated protein kinase kinase kinase 2 (Homo sapiens), Q9Y2U5 | AID 1531, 2009; in the data active means binding response below about 67% or above about 130%
# MEKK2mut PB1 HTS = MEK5 binding signal on mutant MEKK2 PB1, primary screen, biochemical, multiplex bead flow cytometry, Alexa488-MEK5. Alexa488-MEK5 binding to MEKK2 mutant. percent response, % at 10 µM. 0.35% of 290,000 active; in the data active means percent response above about 24%, passing the limit was not always enough
# SKN-1 inh = suppressors of acrylamide-induced Pgst-4::GFP reporter in worms, primary screen, SKN-1 inhibitor project, whole organism, uHTS, GFP/RFP fluorescence ratio, strain VP596. inhibition, % at 21.8 µM. C. elegans VP596 Pgst-4::GFP/RFP ratio, 24 h. 0.49% of 360,000 active. AID 624304, 2012;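 active means interference check ratio from 0.5 to 1.5 plus GFP to RFP signal ratio inhibition reaching or exceeding a fixed threshold, cut at about 30% in these data, passing the limit was not always enough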
# CendR NRP1 mod = modulators of CendR peptide binding to NRP-1, primary screen, biochemical, fluorescence polarization, uHTS; 0.85% of 360,000 active; inhibition, % at 25 µM; Neuropilin-1 (Homo sapiens), O14786; FAM-RPARPAR peptide binding to NRP-1;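 active means inhibition or corrected inhibition above about 18%, plus a signal ratio from 0.5 to 1.5, limit read from the data, passing the limit was not always enough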
# MEKK3 PB1 HTS = modulators of MEKK3-MEK5 PB1 binding, primary screen, biochemical, wildtype MEKK3, multiplex bead flow cytometry, Alexa488-MEK5; Mitogen-activated protein kinase kinase kinase 3 (Homo sapiens), Q99759; bead-based flow cytometry, Alexa488-MEK5 binding to MEKK3; actives lie on both sides; 0 = blocked by unlabeled MEK5, 100 = vehicle; binding response (% of control), % at 10 µM; 1.4% of 290,000 active;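 active means binding response more than 3 SD above or below the average of its plate-row segment, actives on both sides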;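 further: Alexa488 bead fluorescence after subtracting the streptavidin-only scavenger bead signal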
# MEKK2wt confirm = modulators of MEK5 binding to wildtype MEKK2, confirmation, biochemical, single concentration, multiplex bead flow cytometry. shares compounds with MEKK3 PB1 HTS. binding response (% of control), % at 10 µM. AID 1892, 2009. Alexa488-MEK5 binding to MEKK2 WT; actives lie on both sides. 2.4% of 5,900 active; in the data active means binding response below about 16% or above about 210%; inactive means in between
# MEKK2mut confirm = mutant MEKK2 PB1-MEK5 binding signal retest – biochemical, single concentration, multiplex bead flow cytometry, confirmation. shares compounds with MEKK3 PB1 HTS. Alexa488-MEK5 binding to MEKK2 mutant. percent response, % at 10 µM. 2% of 5,900 active; in the data active means percent response mostly above about 71%, no sharp cut-off; inactive means mostly below about 38%;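 further: higher means compound restores mutant binding toward wildtype level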
# MEKK3-MEK5 inh = MEKK3 wild-type PB1 binding to MEK5, inhibitors, confirmation, biochemical, bead multiplex flow cytometry, single concentration, wildtype; shares compounds with MEKK3 PB1 HTS; Alexa488-MEK5 binding to MEKK3; active compounds read low; binding response (% of control), % at 10 µM; 1.8% of 5,900 active;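 active means binding response below 72% of control, or above a set upper limit, though filed actives all read lower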;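 further: lower values mean stronger disruption of MEK5 binding to MEKK3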
# Hits are given with their value; n = inactive; x = no result given; [ ] = remark or other dose. Compounds with a hit are over-represented: about 3.2% of the library has one in this group of screens.
SMILES,MEKK2 WT-MEK5,MEKK2mut PB1 HTS,SKN-1 inh,CendR NRP1 mod,MEKK3 PB1 HTS,MEKK2wt confirm,MEKK2mut confirm,MEKK3-MEK5 inh
CC(C)C[C@H](N)c1cn([C@@H](Cc2cc3ccccc3[nH]2)C(=O)N2CCNCC2)nn1,147,n,n,n,n,n,n,n
CCOC(=O)c1oc2ccccc2c1COC(=O)C(C)NC(=O)c1ccco1 (stereo not drawn),x,x,n,n,x,x,x,x
CC(=O)c1c(C)n([O-])c2cc(F)c(F)cc2[n+]1=O,-12.0,n,n,n,71.0[inhibitor],n,n,n
CSc1ccc(CN2CCC(CO)(Cc3ccc(Cl)cc3)CC2)cc1,140.0,n,n,n,n,n,n,n
O=C(CCCC(=O)N(CC(=O)NC1CCCC1)C1CCCC1)Nc1ccccn1,n,n,n,n,72[inhibitor],-1.0[inhibitor],n,n
c1ccc(Cn2nnc3c(NCC4CCCO4)ncnc32)cc1 (stereo not drawn),n,n,n,n,61[inhibitor],n,n,n
Cc1c(NC(=O)CN2C(=O)NC(C)(c3ccccc3)C2=O)c(=O)n(-c2ccccc2)n1C (stereo not drawn),n,n,n,n,140,n,n,n
COc1ccc(CCNC(=O)c2c(C)nn(CC(C)C)c2Cl)cc1OC,n,n,n,n,n,x,x,x
CC(C)c1ccc(N(CC(=O)NCc2cccnc2)S(=O)(=O)c2ccccc2)cc1,n,n,n,n,n,x,x,x
CCc1ccc(C2=NN(S(C)(=O)=O)C(c3cccs3)C2)cc1 (stereo not drawn),x,x,n,n,12.0[inhibitor],n,n,n
Cc1ccc(-n2[nH]c(C)c(C=NCc3ccncc3)c2=O)cc1,n,n,n,n,130,n,n,n
CCOCCn1c(N2CCCC2)nc2c1c(=O)n(C)c(=O)n2C,n,n,n,n,n,x,x,x
O=C(NC1CCS(=O)(=O)C1)/C(=C\c1ccccc1)NC(=O)c1ccccc1 (stereo not drawn),n,n,n,n,147,n,n,n
O=C(OCC(=O)N(C1CCCCC1)C1CCCCC1)c1cnccn1,x,x,n,n,x,x,x,x
CC(=O)Nc1ccc(NC(=S)NC(=O)c2cc3ccccc3o2)cc1,n,n,n,n,n,x,x,x
O=C(c1cccc(S(=O)(=O)N2CCN(c3ccc(F)cc3)CC2)c1)N1CCN(c2ccccc2O)CC1,x,x,n,n,x,x,x,x
OCCN1CCN(C2CCC(c3ccc(F)cc3)c3ccc(F)cc32)CC1 (stereo not drawn),x,x,n,n,x,x,x,x
O=C(CCl)N(O)c1ccc(C=Cc2ccccc2)cc1,x,x,n,n,x,x,x,x
COCCNC(=O)C1=NOC(Cn2cc(C#N)c(=O)n(C)c2=O)C1 (stereo not drawn),n,n,n,n,145,n,n,n
CC(C)C[C@H]1COc2cccc(N3CCC[C@H]3CO)c2S(=O)(=O)N1,x,x,n,n,x,x,x,x
CC(C)(C)c1ccc(NC(=O)c2c(F)cccc2Cl)cc1,34[inhibitor],n,n,n,47[inhibitor],n,n,n
COc1cccc(C2=CC(=O)CCC2)c1,n,n,n,n,n,x,x,x
CC(=O)Nc1cccc(-c2ccnc3c2CC(C)(C(=O)NCCC(F)(F)F)O3)c1 (stereo not drawn),x,x,n,n,x,x,x,x
O=C(OCC(=O)N1CCCc2ccccc21)c1c(F)cccc1F,x,x,n,n,x,x,x,x
Cc1cc2cc(CNC(=S)NC3CCCCC3)ccc2[nH]1,n,n,n,n,n,x,x,x
SMILES,MEKK2 WT-MEK5,MEKK2mut PB1 HTS,SKN-1 inh,CendR NRP1 mod,MEKK3 PB1 HTS,MEKK2wt confirm,MEKK2mut confirm,MEKK3-MEK5 inh
CC1CCCN(CCOCCOc2ccc(Br)cc2Cl)C1 (stereo not drawn),n,n,n,n,150,n,n,n
COc1cccc(NC(=O)CCNS(=O)(=O)c2cccc3nonc23)c1,n,n,n,n,n,x,x,x
CCN1CCN(S(=O)(=O)c2ccc3ccccc3c2)CC1,n,n,n,n,50[inhibitor],n,n,n
COC(=O)CCCC1=CC2=CC(=O)C(C)(OC(=O)c3cccs3)C(=O)C2=CN1Cc1ccccc1 (stereo not drawn),n,n,n,n,n,x,x,x
Cc1cc(C)c2sc(N(CCCN(C)C)C(=O)c3ccc(S(=O)(=O)N4CCc5ccccc5C4)cc3)nc2c1,x,x,n,n,x,x,x,x
CCN(CCN(C)C)C(=O)c1ccc2c(c1NCCO)C(=O)c1ccccc1C2=O,n,n,n,n,n,x,x,x
O=C(NCC1CCCO1)C(c1cccs1)N(Cc1cccs1)C(=O)Cn1nnc(-c2cccs2)n1 (stereo not drawn),-2.0,n,n,n,66.0[inhibitor],n,n,n
CCCN(CC(=O)Nc1ccccc1C)C(=O)CCCNC(=O)c1ccc(Cl)cc1,x,x,n,n,x,x,x,x
COc1ccc(CNC(=S)Nc2cccc(C)c2C)cc1,n,n,n,n,78.0[inhibitor],n,n,n
COc1ccccc1NS(=O)(=O)c1ccc(C(N)=O)cc1,35[inhibitor],n,n,n,28[inhibitor],n,n,n
COCCN1C[C@@H](CO)O[C@@H](n2cnc3c(N4CCCC4)ncnc32)C1,x,x,n,n,x,x,x,x
COc1cccc2c1NC(C(=O)O)C1CC=CC21 (stereo not drawn),29[inhibitor],n,n,42,n,n,n,n
CCN(CC)CCN(C(=O)c1ccc(S(=O)(=O)N(C)C2CCCCC2)cc1)c1nc2c(C)cccc2s1,n,n,n,n,n,x,x,x
O=C(N=C1c2ccccc2CN1c1cccc(Cl)c1)c1cccnc1,n,n,n,n,56[inhibitor],n,n,n
Cn1nc(C(C)(C)C)cc1N1C(=O)CCC1(C)C(=O)Nc1ccc2c(c1)OCCO2 (stereo not drawn),x,x,n,n,x,x,x,x
Cc1cc(-c2n[nH]c(=S)n2/N=C/c2sccc2C)n[nH]1,n,n,n,n,148.0,n,n,n
COc1ccc(-c2[nH]ncc2/C=C(/C#N)C(=O)NC2CCCCC2)cc1,n,n,n,n,n,x,x,x

# Compound activity from PubChem.
